{"source": "PubChem BioAssay"}
{"assay": "calcein-AM signal in unstimulated myeloma cells – cell-based, calcein-AM fluorescence, 48 h, PK04 Diversity Set, profiling panel (AID 1166);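 further: cells grown under basal conditions without added stimulus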", "conditions": "RPMI8226 myeloma viability, higher = more signal"}
{"smiles": "CCOC(=O)NN=C1C[C@@H](O)[C@@H](O)[C@@H]2[C@@H]3C(=O)N(Cc4ccc5c(c4)OCO5)C(=O)[C@@H]3CC[C@H]12", "z-score": -0.0903}
{"smiles": "CO[C@H]1COC(=O)CC=C[C@H](C)[C@@H](OC)COC(=O)[C@@H](C)NC(=O)CC=C[C@@H]1C", "z-score": 0.0777}
{"smiles": "CO[C@@H]1COC(=O)CC=C[C@@H](C)[C@@H]2C=C[C@H](O)[C@@H](COC(=O)CC=C[C@H]1C)O2", "z-score": 0.448}
{"smiles": "CCOC(=O)[C@H](CC(C)C)NC(=O)CCC1CC(OC(=O)NCCc2ccc(F)cc2)CC2(CCCC(COC(=O)NCCc3ccccc3OC)O2)O1", "note": "(stereo partly specified)", "z-score": -1.41}
{"smiles": "CCCNC(=O)OC[C@H]1O[C@H](CCON=C(C)CCN2CCCc3nc(C)c(C)cc32)C=C[C@@H]1Oc1ccc(OC)cc1", "z-score": -1.57}
{"smiles": "CCC(=O)[C@@]1(O)C(=O)N2C(=C3C(=O)OCC[C@@H]31)N(Cc1ccccc1)C(C)=C(C(=O)OC)[C@H]2c1ccccc1", "z-score": 0.596}
{"smiles": "CC(C)(C)N1C(=O)[C@H]2[C@H]3[C@H](O)C=CC(=O)[C@@H]3CC[C@H]2C1=O", "z-score": 0.311}
{"smiles": "CC(CCN1CCCc2nc(C)c(C)cc21)=NO[C@@H](C)c1cc(-c2c(C)cc(C)cc2C)no1", "z-score": -0.843}
{"smiles": "C[C@H](ON=C1[C@H]2CCn3c(=O)n(-c4ccccc4)c(=O)n3[C@H]2[C@H](O)[C@@H]2O[C@H]12)c1cn([C@H](CO)Cc2ccccc2)nn1", "z-score": -0.533}
{"smiles": "CCN1C(=O)[C@H]2[C@H]3[C@H](O)[C@H](O)CC(=O)[C@H]3CC[C@H]2C1=O", "z-score": -1.17}
{"smiles": "C#CCCCON=C1C[C@@H](O)[C@@H](O)[C@@H]2[C@@H]3C(=O)N(c4ccc(F)cc4F)C(=O)[C@@H]3CC[C@H]12", "z-score": 0.116}
{"smiles": "O=C(NN=C1C[C@@H](O)[C@@H](O)[C@@H]2[C@@H]3C(=O)N(C4CCCCC4)C(=O)[C@@H]3CC[C@@H]12)OCc1ccccc1", "z-score": -0.697}
{"smiles": "CC(CCN1CCCCc2nc(C)c(C)cc21)=NOC[C@@H](O)COCc1ccco1", "z-score": -1.05}
{"smiles": "C=CC1=C[C@H](O)[C@@H]2O[C@@H]2C12OCCCO2", "z-score": 0.265}
{"smiles": "CON=C1[C@H]2CCn3c(=O)n(-c4ccccc4)c(=O)n3[C@H]2[C@H](O)[C@@H]2O[C@H]12", "z-score": 0.483}
{"assay": "JC-1 mitochondrial signal, unstimulated HepG2 cells – cell-based, JC-1 fluorescence, 24 h, 100 nL compound, profiling panel (AID 1167)", "conditions": "HepG2 mitochondrial potential, higher = more signal"}
{"smiles": "CC(CCN1CCCCc2nc(C)c(C)cc21)=NOC[C@@H](C)[C@H](OCc1ccccc1)C(C)C", "z-score": -0.728}
{"smiles": "COC(=O)CC=C[C@@H](C)[C@@H](C=NO[C@@H]1O[C@H](COC(C)=O)[C@@H](OC(C)=O)[C@H](OC(C)=O)[C@H]1OC(C)=O)OC", "z-score": -0.699}
{"smiles": "CO[C@@H]1COC(=O)[C@H](CCSC)NC(=O)CC=C[C@@H](C)COC(=O)CCC[C@H]1C", "z-score": 1.95}
{"smiles": "CCCNC(=O)OC[C@H]1O[C@H](CCON=C(C)CCC(=O)OC[C@H]2O[C@H](c3ccccc3)C=C[C@@H]2Oc2ccc(OC)cc2)C=C[C@@H]1Oc1ccc(OC)cc1", "z-score": 1.26}
{"smiles": "CCN1C(=O)[C@@H]2[C@H]3C(=CC[C@@H]2C1=O)C1(OCCCO1)[C@H]1O[C@H]1[C@H]3O", "z-score": -3.62}
{"smiles": "O=C1[C@H]2[C@H]3[C@H](O)[C@H](O)CC(=NOC[C@@H](O)COCc4ccco4)[C@H]3CC[C@H]2C(=O)N1Cc1ccccc1", "z-score": 0.176}
{"smiles": "CO[C@H]1COC(=O)[C@@H](C)COC(=O)[C@H](C)NC(=O)CC=C[C@H]1C", "z-score": 0.631}
{"smiles": "C[C@H]1COC(=O)[C@@H]2CCCN2C(=O)[C@@H](C)COC(=O)[C@H](Cc2ccccc2)NC1=O", "z-score": 0.278}
{"smiles": "COC(=O)CC=C[C@@H](C)[C@H](OCc1cccc(-c2ccccc2)c1)C1CCCCC1", "z-score": -0.579}
{"smiles": "C=CC[C@@H]1C=C[C@H](ON=C(C)CCC(=O)OC[C@H]2O[C@H](C#Cc3ccccc3)C=C[C@@H]2Oc2ccc(C)cc2)[C@@H](CO)O1", "z-score": -0.429}
{"smiles": "CON=C[C@@H](NS(=O)(=O)c1ccc(C)cc1)[C@H](C)C=CCC(=O)OC", "z-score": 0.271}
{"smiles": "CO[C@@H]1COC(=O)CC=C[C@H](C)[C@H](OC)COC(=O)[C@H](C)NC(=O)CC=C[C@H]1C", "z-score": 0.904}
{"smiles": "CC(CCC(=O)OC[C@H]1O[C@H](C#Cc2ccccc2)C=C[C@@H]1Oc1ccc(C)cc1)=NO[C@H](C)c1cn([C@H](CO)Cc2ccccc2)nn1", "z-score": 0.0151}
{"smiles": "CCOC(=O)[C@H](Cc1ccccc1)NC(=O)CCC1CC(OC(=O)NCc2cccc3ccccc23)CC2(CCCC(COC(=O)NCC(c3ccccc3)c3ccccc3)O2)O1", "note": "(stereo partly specified)", "z-score": 0.353}
{"smiles": "CC(C)=CCCC(C)=CCON=C1C[C@@H](O)[C@@H](O)[C@@H]2[C@@H]3C(=O)N(C[C@@H]4CCCO4)C(=O)[C@@H]3CC[C@H]12", "z-score": -0.915}
{"smiles": "COC(=O)[C@H]1O[C@@H](c2c(OC)c(OC)c(C)c(OC)c2OC)[C@H](C)[C@@H](O)[C@H]1C", "z-score": 0.438}
{"smiles": "COc1ccc(O[C@H]2C=C[C@@H](c3ccccc3)O[C@@H]2COC(=O)CCC(C)=NOC[C@@H](O)[C@H]2O[C@@H]3OC(C)(C)O[C@@H]3[C@H]2O)cc1", "z-score": -0.42}
{"smiles": "CCOC(=O)[C@H](CC(C)C)NC(=O)CCC1CC(OC(=O)NCCc2ccc(F)cc2)CC2(CCCC(COC(=O)NCC3CCCCC3)O2)O1", "note": "(stereo partly specified)", "z-score": -1.77}
{"smiles": "CC(C)=CCCC(C)=CCON=C1C[C@@H](O)[C@@H](O)[C@@H]2[C@@H]3C(=O)N(C4CCCCC4)C(=O)[C@@H]3CC[C@@H]12", "z-score": -1.64}
{"smiles": "COC(=O)CC=C[C@@H](C)[C@@H](C=NOC[C@H]1O[C@H](c2ccccc2)C=C[C@@H]1Oc1ccc(OC)cc1)NS(=O)(=O)c1ccc(C)cc1", "z-score": 0.0495}
{"smiles": "CCc1cc2c(nc1CC)CCN(CCC(C)=NO[C@H](C)c1cn([C@@H]3COC[C@H]3O)nn1)C2", "z-score": 0.338}
{"smiles": "CCOC(=O)NN=C1C[C@@H](O)[C@@H](O)[C@@H]2[C@@H]3C(=O)N(Cc4ccc5c(c4)OCO5)C(=O)[C@@H]3CC[C@H]12", "z-score": -0.268}
{"smiles": "CO[C@H]1COC(=O)CC=C[C@H](C)[C@@H](OC)COC(=O)[C@@H](C)NC(=O)CC=C[C@@H]1C", "z-score": -0.0888}
{"smiles": "CO[C@@H]1COC(=O)CC=C[C@@H](C)[C@@H]2C=C[C@H](O)[C@@H](COC(=O)CC=C[C@H]1C)O2", "z-score": 0.598}
{"smiles": "CCOC(=O)[C@H](CC(C)C)NC(=O)CCC1CC(OC(=O)NCCc2ccc(F)cc2)CC2(CCCC(COC(=O)NCCc3ccccc3OC)O2)O1", "note": "(stereo partly specified)", "z-score": 0.481}
{"smiles": "CCCNC(=O)OC[C@H]1O[C@H](CCON=C(C)CCN2CCCc3nc(C)c(C)cc32)C=C[C@@H]1Oc1ccc(OC)cc1", "z-score": 2.15}
{"smiles": "CCC(=O)[C@@]1(O)C(=O)N2C(=C3C(=O)OCC[C@@H]31)N(Cc1ccccc1)C(C)=C(C(=O)OC)[C@H]2c1ccccc1", "z-score": -0.255}
{"smiles": "CC(C)(C)N1C(=O)[C@H]2[C@H]3[C@H](O)C=CC(=O)[C@@H]3CC[C@H]2C1=O", "z-score": 0.102}
{"smiles": "CC(CCN1CCCc2nc(C)c(C)cc21)=NO[C@@H](C)c1cc(-c2c(C)cc(C)cc2C)no1", "z-score": 3.04}
{"smiles": "C[C@H](ON=C1[C@H]2CCn3c(=O)n(-c4ccccc4)c(=O)n3[C@H]2[C@H](O)[C@@H]2O[C@H]12)c1cn([C@H](CO)Cc2ccccc2)nn1", "z-score": -0.633}
{"smiles": "CCN1C(=O)[C@H]2[C@H]3[C@H](O)[C@H](O)CC(=O)[C@H]3CC[C@H]2C1=O", "z-score": -0.531}
{"smiles": "C#CCCCON=C1C[C@@H](O)[C@@H](O)[C@@H]2[C@@H]3C(=O)N(c4ccc(F)cc4F)C(=O)[C@@H]3CC[C@H]12", "z-score": 0.769}
{"smiles": "O=C(NN=C1C[C@@H](O)[C@@H](O)[C@@H]2[C@@H]3C(=O)N(C4CCCCC4)C(=O)[C@@H]3CC[C@@H]12)OCc1ccccc1", "z-score": -0.502}
{"smiles": "CC(CCN1CCCCc2nc(C)c(C)cc21)=NOC[C@@H](O)COCc1ccco1", "z-score": -1.43}
{"smiles": "C=CC1=C[C@H](O)[C@@H]2O[C@@H]2C12OCCCO2", "z-score": -0.977}
{"smiles": "CON=C1[C@H]2CCn3c(=O)n(-c4ccccc4)c(=O)n3[C@H]2[C@H](O)[C@@H]2O[C@H]12", "z-score": -1.17}
